PubChem BioAssay (NCI)
Where “and” joins values, the source holds several entries; their conditions need not be identical. Equal values may be shown once. This is part of a sample that, as a whole, favours compounds with a hit. Of some 83,000 tested, about 20% had one in any assay.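 Growth was measured after 48 h exposure to one concentration of compound in 96-well plates. Values under 10 count as active.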 Calls of active or inactive are those of the source.

What was measured:
Experiment in all cases: NCI-60 one-dose screen, 48 h (100 = growth as untreated, 0 = no growth, -100 = all killed)
Settings in all cases: 10 µM unless noted
DU-145 prostate = test system: DU-145 prostate
K-562 leukemia = test system: K-562 leukemia
MALME-3M melanoma = test system: MALME-3M melanoma
MDA-MB-231 breast = test system: MDA-MB-231 breast
RXF 393 renal = test system: RXF 393 renal
SF-268 CNS = test system: SF-268 CNS
SF-295 CNS = test system: SF-295 CNS
SF-539 CNS = test system: SF-539 CNS
UACC-257 melanoma = test system: UACC-257 melanoma
M14 melanoma = test system: M14 melanoma

Measured: growth

O=S(OO)c1cc(Cl)c(O)c(Cl)c1 (stereo not drawn)
inactive: DU-145 prostate 113% | K-562 leukemia 107% | MALME-3M melanoma 115% | MDA-MB-231 breast 110% | RXF 393 renal 106% | SF-268 CNS 103% | SF-295 CNS 94.3% | SF-539 CNS 95.7% | UACC-257 melanoma 99.6% | M14 melanoma 107%

CC(=O)c1cccc(S(=O)(=O)F)c1
inactive: DU-145 prostate 108% | K-562 leukemia 112% | MALME-3M melanoma 98.7% | MDA-MB-231 breast 104% | RXF 393 renal 98.8% | SF-268 CNS 108% | SF-295 CNS 83.1% | SF-539 CNS 89.1% | UACC-257 melanoma 99.2% | M14 melanoma 91.3%

C[N+]1(C)CCCC1c1cccnc1 (stereo not drawn)
inactive: DU-145 prostate 110% | K-562 leukemia 99.3% | MALME-3M melanoma 92.1% | MDA-MB-231 breast 109% | RXF 393 renal 102% | SF-268 CNS 108% | SF-295 CNS 100% | SF-539 CNS 107% | UACC-257 melanoma 96.9% | M14 melanoma 97.5%

C[C@]12CCC3[C@@H](C[C@@H]4SC(Nc5ccccc5)=N[C@@]45CC(=O)CC[C@]35C)[C@@H]1CCC2=O (stereo partly drawn)
active: DU-145 prostate -14.7% | K-562 leukemia 1.87% | MALME-3M melanoma 8.73% | MDA-MB-231 breast 5.67% | RXF 393 renal -63.8% | SF-539 CNS -44.8% | UACC-257 melanoma 3.21% | M14 melanoma 0.48%
inactive: SF-268 CNS 27% | SF-295 CNS 24.2%

CC1(C)N(Nc2ccccc2)C(=O)C2CCCN21 (stereo not drawn)
active: K-562 leukemia 8.29% | M14 melanoma 10%
inactive: DU-145 prostate 16.8% | MALME-3M melanoma 84.2% | MDA-MB-231 breast 89.6% | RXF 393 renal 116% | SF-268 CNS 39.5% | SF-295 CNS 84.5% | SF-539 CNS 89.3% | UACC-257 melanoma 89.2%

O=[N+]([O-])c1ccc(P(=O)(O)O)cc1
inactive: DU-145 prostate 110% | K-562 leukemia 108% | MALME-3M melanoma 92.6% | MDA-MB-231 breast 109% | RXF 393 renal 103% | SF-268 CNS 106% | SF-295 CNS 96% | SF-539 CNS 103% | UACC-257 melanoma 111% | M14 melanoma 96.1%

CC/C(=C(\c1ccc(OCCN2CCOCC2)cc1)c1ccc(OC(=O)Cc2ccccc2)cc1)c1ccc(Cl)cc1
inactive: DU-145 prostate 101% | K-562 leukemia 82.4% | MALME-3M melanoma 95.1% | MDA-MB-231 breast 109% | RXF 393 renal 114% | SF-268 CNS 94.1% | SF-295 CNS 99.4% | SF-539 CNS 105% | UACC-257 melanoma 107% | M14 melanoma 102%

Cc1ccc(N2CCN(CCC#N)CC2)cc1
inactive: DU-145 prostate 101% | K-562 leukemia 110% | MALME-3M melanoma 70.1% | MDA-MB-231 breast 107% | RXF 393 renal 88% | SF-268 CNS 105% | SF-295 CNS 105% | SF-539 CNS 79.1% | UACC-257 melanoma 84.5% | M14 melanoma 98.6%

CC[C@H](C)[C@H](NC(=O)[C@H]1CCCCN1C)C(=O)N(C)[C@H](C(=O)NC12CC(C(=O)N[C@@H](Cc3ccccc3)C[C@H](C)C(=O)OC)(C1)C2)C(C)C
inactive: DU-145 prostate 105% | K-562 leukemia 98.2% | MALME-3M melanoma 106% | MDA-MB-231 breast 110% | RXF 393 renal 108% | SF-268 CNS 90.2% | SF-295 CNS 102% | SF-539 CNS 100% | UACC-257 melanoma 102% | M14 melanoma 101%

O=c1[nH]c(=O)[nH]c(=O)[nH]1
inactive: DU-145 prostate 119% | K-562 leukemia 65.2% | MALME-3M melanoma 114% | MDA-MB-231 breast 122% | RXF 393 renal 91.1% | SF-268 CNS 116% | SF-295 CNS 97.6% | SF-539 CNS 104% | UACC-257 melanoma 146% | M14 melanoma 111%

O=C1CCCCC1CN1CCCCC1 (stereo not drawn)
inactive: DU-145 prostate 100% | K-562 leukemia 119% | MALME-3M melanoma 86.2% | MDA-MB-231 breast 116% | RXF 393 renal 121% | SF-268 CNS 97.7% | SF-295 CNS 97.2% | SF-539 CNS 97% | UACC-257 melanoma 96.2% | M14 melanoma 109%

CN(C)c1ccc(N)cc1
92.5% (inactive) and 4.45% (active): UACC-257 melanoma
inactive: DU-145 prostate 113% and 58.4% | K-562 leukemia 83.7% and 44.9% | MALME-3M melanoma 115% and 95.7% | MDA-MB-231 breast 88% and 58.6% | RXF 393 renal 109% and 84.7% | SF-268 CNS 97.9% and 65.8% | SF-295 CNS 110% and 59.9% | SF-539 CNS 104% and 67% | M14 melanoma 101%

O=NN(c1ccccc1)c1ccccc1
inactive: DU-145 prostate 103% | K-562 leukemia 113% | MALME-3M melanoma 86.2% | MDA-MB-231 breast 98.9% | RXF 393 renal 98.3% | SF-268 CNS 100% | SF-295 CNS 102% | SF-539 CNS 106% | UACC-257 melanoma 96% | M14 melanoma 106%

N#CC(C#N)=Cc1cccc(F)c1
inactive: DU-145 prostate 105% | K-562 leukemia 96.8% | MALME-3M melanoma 110% | MDA-MB-231 breast 109% | RXF 393 renal 110% | SF-268 CNS 99.7% | SF-295 CNS 105% | SF-539 CNS 105% | UACC-257 melanoma 107% | M14 melanoma 107%

O=C1NC(=O)C(=Cc2ccccc2)C(=O)N1
inactive: DU-145 prostate 103% and 111% | K-562 leukemia 86.2% and 112% | MALME-3M melanoma 96.1% and 109% | MDA-MB-231 breast 96.4% and 110% | RXF 393 renal 98.5% and 116% | SF-268 CNS 92.9% and 104% | SF-295 CNS 107% and 102% | SF-539 CNS 133% and 101% | UACC-257 melanoma 98.6% | M14 melanoma 103% and 106%

CCN(CC)CCn1c(=O)n(C)c2ccccc21
inactive: DU-145 prostate 109% | K-562 leukemia 103% | MALME-3M melanoma 103% | MDA-MB-231 breast 119% | RXF 393 renal 106% | SF-268 CNS 101% | SF-295 CNS 111% | SF-539 CNS 98.1% | UACC-257 melanoma 97.5% | M14 melanoma 108%

Nc1nc(=S)nc(N)[nH]1
inactive: DU-145 prostate 113% | K-562 leukemia 103% | MALME-3M melanoma 102% | MDA-MB-231 breast 92.1% | RXF 393 renal 101% | SF-268 CNS 93.3% | SF-295 CNS 95.9% | SF-539 CNS 97.1% | UACC-257 melanoma 87.2% | M14 melanoma 89.5%

CCOC(=O)C1C(C=C(C)C)C1(C)C (stereo not drawn)
inactive: DU-145 prostate 108% | K-562 leukemia 155% | MALME-3M melanoma 140% | MDA-MB-231 breast 106% | RXF 393 renal 114% | SF-268 CNS 101% | SF-295 CNS 101% | SF-539 CNS 93.5% | UACC-257 melanoma 106% | M14 melanoma 106%

Oc1ccccc1C=NCCN=Cc1ccccc1O
inactive: DU-145 prostate 108% | K-562 leukemia 112% | MALME-3M melanoma 113% | MDA-MB-231 breast 101% | RXF 393 renal 109% | SF-268 CNS 97% | SF-295 CNS 101% | SF-539 CNS 106% | UACC-257 melanoma 96.4% | M14 melanoma 102%

CN(C)C(=S)SSC(=S)N(C)C
inactive: DU-145 prostate 105% and 125% | K-562 leukemia 105% | MALME-3M melanoma 65.5% and 90.9% | MDA-MB-231 breast 112% and 98.5% | RXF 393 renal 104% and 128% | SF-268 CNS 102% and 113% | SF-295 CNS 75% and 96.9% | SF-539 CNS 100% and 112% | UACC-257 melanoma 77.7% and 103% | M14 melanoma 93% and 100%

CN(C)[C@@H]1C(=O)C(C(N)=O)=C(O)[C@@]2(O)C(=O)C3=C(O)c4c(O)ccc(Cl)c4[C@@](C)(O)[C@H]3C[C@@H]12
inactive: DU-145 prostate 103% | K-562 leukemia 109% and 93.8% | MALME-3M melanoma 79.3% and 80.7% | MDA-MB-231 breast 103% and 98% | RXF 393 renal 96.1% and 94.3% | SF-268 CNS 94.8% and 98.9% | SF-295 CNS 90.1% and 103% | SF-539 CNS 93.3% and 92.1% | UACC-257 melanoma 108% and 106% | M14 melanoma 79.8% and 92.6%

O=C(NCCCN1CC1)Nc1cccc2ccccc12
inactive: DU-145 prostate 104% and 102% | K-562 leukemia 86.4% | MALME-3M melanoma 75.8% and 104% | MDA-MB-231 breast 94.3% and 105% | RXF 393 renal 108% and 107% | SF-268 CNS 83.5% and 96.9% | SF-295 CNS 114% and 88.2% | SF-539 CNS 93.7% and 113% | UACC-257 melanoma 96.9% and 94.2% | M14 melanoma 99.6% and 98.8%

C[N+]12CCC34C5=CC(=O)C(=O)C=C5[N+]5(C)C(=O)CC6OCC=C(C1)C(CC32)C6C45 (stereo not drawn)
inactive: DU-145 prostate 102% | K-562 leukemia 97.6% | MALME-3M melanoma 99.4% | MDA-MB-231 breast 97.6% | RXF 393 renal 93.1% | SF-268 CNS 111% | SF-295 CNS 93% | SF-539 CNS 97.5% | UACC-257 melanoma 113% | M14 melanoma 118%

NC(=O)c1c(Br)c(Br)c(Br)c(Br)c1C(=O)O (tested in a mixture with another compound)
inactive: DU-145 prostate 112% and 108% | K-562 leukemia 80.6% and 79.6% | MALME-3M melanoma 102% and 91.1% | MDA-MB-231 breast 87.5% and 94.2% | RXF 393 renal 106% and 112% | SF-268 CNS 97.7% and 100% | SF-539 CNS 97.2% and 98.4% | UACC-257 melanoma 98.7% and 105%
